Source: ChEMBL document CHEMBL1961873, “Compounds: GSK PKIS; Assays: Nanosyn kinase panel” (2012)

Assays:
[1] = target: T1, Muscle, skeletal receptor tyrosine-protein kinase (Homo sapiens) (UniProt O15146); details: at 1 µM;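 further: reported value is the mean percent inhibition of MuSK kinase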
T1 sequence (whole entry): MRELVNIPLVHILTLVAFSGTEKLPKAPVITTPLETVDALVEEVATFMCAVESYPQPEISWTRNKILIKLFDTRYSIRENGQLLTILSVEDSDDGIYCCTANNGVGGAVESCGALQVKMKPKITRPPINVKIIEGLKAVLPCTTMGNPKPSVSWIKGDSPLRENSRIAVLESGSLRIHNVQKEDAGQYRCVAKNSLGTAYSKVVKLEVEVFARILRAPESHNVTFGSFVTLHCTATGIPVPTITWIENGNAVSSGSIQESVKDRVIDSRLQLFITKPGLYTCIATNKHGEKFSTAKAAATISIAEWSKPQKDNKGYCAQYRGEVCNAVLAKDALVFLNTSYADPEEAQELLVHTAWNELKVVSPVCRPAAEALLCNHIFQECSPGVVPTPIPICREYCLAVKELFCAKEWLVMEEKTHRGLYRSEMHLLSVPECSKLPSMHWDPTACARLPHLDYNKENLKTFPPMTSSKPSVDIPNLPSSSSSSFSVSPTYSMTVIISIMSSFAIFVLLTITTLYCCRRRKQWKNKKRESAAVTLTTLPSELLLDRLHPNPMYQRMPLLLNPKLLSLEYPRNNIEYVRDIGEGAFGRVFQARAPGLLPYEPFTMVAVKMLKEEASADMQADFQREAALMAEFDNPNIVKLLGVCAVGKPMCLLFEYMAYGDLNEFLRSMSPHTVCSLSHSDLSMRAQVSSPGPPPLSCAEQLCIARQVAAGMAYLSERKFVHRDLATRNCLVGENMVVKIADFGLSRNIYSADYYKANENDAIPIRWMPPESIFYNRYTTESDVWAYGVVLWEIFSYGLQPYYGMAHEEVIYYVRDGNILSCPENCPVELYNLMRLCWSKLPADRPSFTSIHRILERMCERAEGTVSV

[2] = target: Platelet-derived growth factor receptor alpha (Homo sapiens) (UniProt P16234); details: at 0.1 µM
[3] = target: Platelet-derived growth factor receptor alpha (Homo sapiens) (UniProt P16234); details: at 1 µM
[4] = system: Platelet-derived growth factor receptor alpha (Homo sapiens), P16234 [D842V]; details: at 0.1 µM
[5] = system: Platelet-derived growth factor receptor alpha (Homo sapiens), P16234 [D842V]; details: at 1 µM
[6] = system: Platelet-derived growth factor receptor alpha (Homo sapiens), P16234 [T674I]; details: at 0.1 µM
Platelet-derived growth factor receptor alpha (Homo sapiens), P16234 [T674I], sequence (P16234 whole entry T674I): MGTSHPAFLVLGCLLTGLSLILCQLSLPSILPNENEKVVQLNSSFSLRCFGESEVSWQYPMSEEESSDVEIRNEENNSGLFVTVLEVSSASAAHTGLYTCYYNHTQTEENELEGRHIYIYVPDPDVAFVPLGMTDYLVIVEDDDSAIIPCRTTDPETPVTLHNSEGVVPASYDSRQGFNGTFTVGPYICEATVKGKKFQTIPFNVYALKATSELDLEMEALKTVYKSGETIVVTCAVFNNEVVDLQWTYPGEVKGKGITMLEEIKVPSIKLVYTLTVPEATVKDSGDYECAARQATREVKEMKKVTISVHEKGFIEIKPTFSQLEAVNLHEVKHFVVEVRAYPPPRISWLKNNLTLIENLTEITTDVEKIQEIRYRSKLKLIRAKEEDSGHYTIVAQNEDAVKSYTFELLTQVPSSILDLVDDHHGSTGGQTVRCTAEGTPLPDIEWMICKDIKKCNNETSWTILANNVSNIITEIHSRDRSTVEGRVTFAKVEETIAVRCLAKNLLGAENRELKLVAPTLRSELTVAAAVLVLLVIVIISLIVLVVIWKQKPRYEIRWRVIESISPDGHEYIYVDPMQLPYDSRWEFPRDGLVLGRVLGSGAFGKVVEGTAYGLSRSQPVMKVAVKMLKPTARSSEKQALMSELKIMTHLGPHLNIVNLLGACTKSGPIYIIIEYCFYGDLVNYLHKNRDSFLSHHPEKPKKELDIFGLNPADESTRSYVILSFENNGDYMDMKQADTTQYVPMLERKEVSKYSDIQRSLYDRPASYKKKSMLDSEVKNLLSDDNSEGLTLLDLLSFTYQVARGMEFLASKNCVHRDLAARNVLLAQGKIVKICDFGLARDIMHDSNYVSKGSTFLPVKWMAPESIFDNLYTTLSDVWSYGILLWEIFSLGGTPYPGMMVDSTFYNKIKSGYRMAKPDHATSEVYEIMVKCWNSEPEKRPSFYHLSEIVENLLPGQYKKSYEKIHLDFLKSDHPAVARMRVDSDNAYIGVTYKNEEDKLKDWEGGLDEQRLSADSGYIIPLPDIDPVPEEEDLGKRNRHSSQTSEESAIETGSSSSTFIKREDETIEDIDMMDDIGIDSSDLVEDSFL

[7] = system: Platelet-derived growth factor receptor alpha (Homo sapiens), P16234 [T674I]; details: at 1 µM
[8] = system: Platelet-derived growth factor receptor alpha (Homo sapiens), P16234 [V561D]; details: at 0.1 µM
Platelet-derived growth factor receptor alpha (Homo sapiens), P16234 [V561D], sequence (P16234 whole entry V561D): as the sequence (P16234 whole entry T674I) above, with V561D, I674T counted along it

[9] = system: Platelet-derived growth factor receptor alpha (Homo sapiens), P16234 [V561D]; details: at 1 µM
[10] = target: Platelet-derived growth factor receptor beta (Homo sapiens) (UniProt P09619); details: at 0.1 µM
[11] = target: Platelet-derived growth factor receptor beta (Homo sapiens) (UniProt P09619); details: at 1 µM
[12] = target: Tyrosine-protein kinase FRK (Homo sapiens) (UniProt P42685); details: at 0.1 µM
Tyrosine-protein kinase FRK (Homo sapiens), sequence (P42685 whole entry): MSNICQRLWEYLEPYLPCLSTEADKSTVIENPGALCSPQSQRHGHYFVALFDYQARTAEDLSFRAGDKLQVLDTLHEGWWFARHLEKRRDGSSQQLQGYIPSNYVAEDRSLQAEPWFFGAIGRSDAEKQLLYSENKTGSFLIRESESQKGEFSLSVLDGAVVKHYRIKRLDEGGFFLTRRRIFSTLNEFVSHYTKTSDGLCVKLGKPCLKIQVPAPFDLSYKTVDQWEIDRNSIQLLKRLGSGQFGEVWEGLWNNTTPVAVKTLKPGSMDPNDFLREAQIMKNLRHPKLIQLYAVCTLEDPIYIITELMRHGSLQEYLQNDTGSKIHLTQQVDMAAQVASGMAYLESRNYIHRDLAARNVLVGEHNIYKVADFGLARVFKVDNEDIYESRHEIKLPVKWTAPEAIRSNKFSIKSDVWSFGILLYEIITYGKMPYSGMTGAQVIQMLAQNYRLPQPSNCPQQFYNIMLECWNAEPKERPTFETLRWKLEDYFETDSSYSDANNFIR

[13] = target: Tyrosine-protein kinase FRK (Homo sapiens) (UniProt P42685); details: at 1 µM
[14] = target: Protein-tyrosine kinase 2-beta (Homo sapiens) (UniProt Q14289); details: at 0.1 µM
[15] = target: Protein-tyrosine kinase 2-beta (Homo sapiens) (UniProt Q14289); details: at 1 µM
[16] = target: Proto-oncogene tyrosine-protein kinase receptor Ret (Homo sapiens) (UniProt P07949); details: at 0.1 µM
[17] = target: Proto-oncogene tyrosine-protein kinase receptor Ret (Homo sapiens) (UniProt P07949); details: at 1 µM
[18] = system: Proto-oncogene tyrosine-protein kinase receptor Ret (Homo sapiens), P07949 [V804L]; details: at 0.1 µM
Proto-oncogene tyrosine-protein kinase receptor Ret (Homo sapiens), P07949 [V804L], sequence (P07949 whole entry V804L): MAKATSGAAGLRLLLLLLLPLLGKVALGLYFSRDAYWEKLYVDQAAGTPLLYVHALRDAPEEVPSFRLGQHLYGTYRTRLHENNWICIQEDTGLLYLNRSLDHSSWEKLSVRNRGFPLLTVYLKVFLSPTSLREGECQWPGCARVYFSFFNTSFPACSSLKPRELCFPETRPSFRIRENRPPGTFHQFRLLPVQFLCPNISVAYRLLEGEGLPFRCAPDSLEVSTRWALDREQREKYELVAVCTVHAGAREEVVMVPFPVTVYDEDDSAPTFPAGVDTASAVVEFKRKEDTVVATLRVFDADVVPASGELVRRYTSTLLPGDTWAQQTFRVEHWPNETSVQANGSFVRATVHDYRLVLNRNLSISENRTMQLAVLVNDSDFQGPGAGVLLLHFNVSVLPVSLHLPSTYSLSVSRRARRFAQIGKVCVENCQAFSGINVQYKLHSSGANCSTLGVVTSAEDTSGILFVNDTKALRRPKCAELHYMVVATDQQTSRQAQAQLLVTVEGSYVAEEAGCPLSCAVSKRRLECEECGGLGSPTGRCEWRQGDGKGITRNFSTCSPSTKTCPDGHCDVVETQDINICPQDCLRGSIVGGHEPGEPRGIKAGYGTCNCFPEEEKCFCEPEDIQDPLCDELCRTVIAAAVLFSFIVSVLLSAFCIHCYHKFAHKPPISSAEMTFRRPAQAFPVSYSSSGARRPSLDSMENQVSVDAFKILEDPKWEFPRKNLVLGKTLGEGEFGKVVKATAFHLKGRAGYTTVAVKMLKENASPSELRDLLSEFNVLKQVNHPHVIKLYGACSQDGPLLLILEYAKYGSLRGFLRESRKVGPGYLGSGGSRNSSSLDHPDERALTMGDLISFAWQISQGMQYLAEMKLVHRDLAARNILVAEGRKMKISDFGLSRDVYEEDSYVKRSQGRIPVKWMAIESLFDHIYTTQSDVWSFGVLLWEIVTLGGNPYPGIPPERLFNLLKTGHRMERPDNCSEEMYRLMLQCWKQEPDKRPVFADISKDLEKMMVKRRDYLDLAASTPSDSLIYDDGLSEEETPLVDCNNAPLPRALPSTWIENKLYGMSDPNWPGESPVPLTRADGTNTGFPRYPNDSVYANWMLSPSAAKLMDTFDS

[19] = system: Proto-oncogene tyrosine-protein kinase receptor Ret (Homo sapiens), P07949 [V804L]; details: at 1 µM
[20] = system: Proto-oncogene tyrosine-protein kinase receptor Ret (Homo sapiens), P07949 [Y791F]; details: at 0.1 µM
Proto-oncogene tyrosine-protein kinase receptor Ret (Homo sapiens), P07949 [Y791F], sequence (P07949 whole entry Y791F): as the sequence (P07949 whole entry V804L) above, with Y791F, L804V counted along it

| Structure (SMILES) | inhibition [1] | inhibition [2] | inhibition [3] | inhibition [4] | inhibition [5] | inhibition [6] | inhibition [7] | inhibition [8] | inhibition [9] | inhibition [10] | inhibition [11] | inhibition [12] | inhibition [13] | inhibition [14] | inhibition [15] | inhibition [16] | inhibition [17] | inhibition [18] | inhibition [19] | inhibition [20] |
| --- | --- | --- | --- | --- | --- | --- | --- | --- | --- | --- | --- | --- | --- | --- | --- | --- | --- | --- | --- | --- |
| CCS(=O)(=O)c1ccc(OC)c(Nc2ncc(-c3cccc(C(C)=O)c3)o2)c1 | 4.06% | 23.2% | 68% | 20.1% | 72.8% | 7.08% | 8.46% | 22.1% | 68.2% | 53.7% | 84.3% | 3.25% | 14.2% | 5.43% | 8.24% | 7.26% | 33.6% | 5.03% | 28.8% | 6.91% |
| CC1(C)CC(n2cnc(-c3ccc(F)cc3)c2-c2ccnc(N)n2)CC(C)(C)N1 | 5.42% | 3.29% | 5.34% | 1.19% | 0.18% | 2.4% | 4.71% | -0.6% | 3.08% | 5.64% | 5.35% | 0.92% | 1.66% | 4.26% | 3.23% | -0.92% | -0.44% | 2.21% | 2.81% | 1.42% |
| c1cnn2ncc(-c3ccnc(NCCCN4CCOCC4)n3)c2c1 | 0.6% | 5.5% | 6.66% | 0.88% | 3.59% | 3.47% | 5.82% | 3.16% | 2.82% | 0.52% | 4.61% | 0.16% | 0.39% | 9.94% | 6.44% | 4.78% | 0.87% | 2.98% | 2.2% | 6.04% |
| NS(=O)(=O)c1ccc(N/N=C2\C(=O)Nc3cccc(CCc4ccncc4)c32)cc1 | 24.2% | 33.5% | 60.7% | 16.9% | 58.5% | 6.75% | 34.6% | 26.3% | 72.3% | 29.6% | 58.5% | -0.74% | -0.31% | 4.23% | 20.1% | 21.6% | 43.4% | 38.5% | 43.6% | 18.8% |
| COC(=O)Nc1nc2ccc(Oc3ccc(NC(=O)Nc4cc(C(F)(F)F)ccc4F)cc3)cc2s1 | 85.6% | 70.3% | 83.5% | 5.8% | 22.8% | 41.6% | 92% | 74.8% | 93.7% | 20.2% | 55.9% | 0.62% | 4.14% | 1.98% | 6.74% | 86.7% | 88.4% | 67.3% | 84.6% | 78.9% |
| CNC(=O)c1ncccc1Nc1nc(Nc2cc3c(cc2OC)CCCN3C(=O)CN(C)C)nc2[nH]ccc12 | 16.7% | 10.7% | 20.6% | 3.17% | 7.19% | 5.75% | 6.87% | 3.32% | 9.94% | 7.26% | 27.1% | 2.49% | 2.98% | 37.8% | 95.7% | 7.39% | 9.1% | 7.91% | 20.4% | 7.98% |
